Each structure is given as a SMILES string. Inconclusive results are not listed. Calls of active or inactive are those of the source. How the source made its calls: active means hit-call score of the fitted dose curve at least 0.9, where 1 is the maximum; inconclusive means response in the unintended direction; inactive means score below 0.9.

Chain of rat Thyrotropin Releasing Hormone Receptor (TRH), Trhr (gene 25570) (Q01717 whole entry, looked up): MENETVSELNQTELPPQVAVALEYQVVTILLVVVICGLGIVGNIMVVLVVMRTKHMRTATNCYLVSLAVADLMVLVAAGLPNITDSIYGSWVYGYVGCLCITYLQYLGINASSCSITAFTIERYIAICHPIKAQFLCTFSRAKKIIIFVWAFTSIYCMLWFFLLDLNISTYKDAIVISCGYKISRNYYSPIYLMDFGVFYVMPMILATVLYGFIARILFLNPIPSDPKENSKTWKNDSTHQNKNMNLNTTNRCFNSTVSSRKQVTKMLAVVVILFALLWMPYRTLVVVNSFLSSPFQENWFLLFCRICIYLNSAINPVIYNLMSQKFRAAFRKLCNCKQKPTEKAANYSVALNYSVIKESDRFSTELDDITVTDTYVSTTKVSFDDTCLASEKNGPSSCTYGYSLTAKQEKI
Chain of rat Glutamate, AMPA Site (AMPA), Gria1 (gene 50592) (P19490 whole entry, looked up): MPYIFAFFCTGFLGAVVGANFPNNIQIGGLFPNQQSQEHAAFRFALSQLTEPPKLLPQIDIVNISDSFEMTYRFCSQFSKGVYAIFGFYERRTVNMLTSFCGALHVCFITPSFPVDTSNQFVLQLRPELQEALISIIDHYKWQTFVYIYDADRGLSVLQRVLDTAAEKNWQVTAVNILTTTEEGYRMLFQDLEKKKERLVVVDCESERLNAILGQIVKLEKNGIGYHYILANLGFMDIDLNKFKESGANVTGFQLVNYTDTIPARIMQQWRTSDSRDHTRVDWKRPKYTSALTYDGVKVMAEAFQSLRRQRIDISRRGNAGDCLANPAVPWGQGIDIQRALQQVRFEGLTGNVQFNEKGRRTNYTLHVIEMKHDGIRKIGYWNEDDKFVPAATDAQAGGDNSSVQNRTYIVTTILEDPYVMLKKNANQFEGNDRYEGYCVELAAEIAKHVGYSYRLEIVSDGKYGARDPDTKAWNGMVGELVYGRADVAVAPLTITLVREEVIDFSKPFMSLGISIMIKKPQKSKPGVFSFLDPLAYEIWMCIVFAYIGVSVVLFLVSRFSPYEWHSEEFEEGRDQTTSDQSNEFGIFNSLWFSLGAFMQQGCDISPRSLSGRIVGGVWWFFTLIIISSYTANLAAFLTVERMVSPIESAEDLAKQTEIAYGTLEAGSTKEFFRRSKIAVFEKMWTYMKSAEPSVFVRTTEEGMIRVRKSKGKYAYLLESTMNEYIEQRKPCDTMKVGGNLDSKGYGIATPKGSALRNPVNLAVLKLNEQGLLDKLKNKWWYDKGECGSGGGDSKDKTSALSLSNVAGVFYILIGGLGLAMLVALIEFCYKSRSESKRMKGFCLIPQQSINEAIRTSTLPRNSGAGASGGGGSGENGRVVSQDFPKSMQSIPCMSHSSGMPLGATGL
Chain of bovine Gamma-Aminobutyric Acid Type A Receptor BDZ, alpha 1 site (GABARa1), GABRA1 (gene 780973) (P08219 whole entry, looked up): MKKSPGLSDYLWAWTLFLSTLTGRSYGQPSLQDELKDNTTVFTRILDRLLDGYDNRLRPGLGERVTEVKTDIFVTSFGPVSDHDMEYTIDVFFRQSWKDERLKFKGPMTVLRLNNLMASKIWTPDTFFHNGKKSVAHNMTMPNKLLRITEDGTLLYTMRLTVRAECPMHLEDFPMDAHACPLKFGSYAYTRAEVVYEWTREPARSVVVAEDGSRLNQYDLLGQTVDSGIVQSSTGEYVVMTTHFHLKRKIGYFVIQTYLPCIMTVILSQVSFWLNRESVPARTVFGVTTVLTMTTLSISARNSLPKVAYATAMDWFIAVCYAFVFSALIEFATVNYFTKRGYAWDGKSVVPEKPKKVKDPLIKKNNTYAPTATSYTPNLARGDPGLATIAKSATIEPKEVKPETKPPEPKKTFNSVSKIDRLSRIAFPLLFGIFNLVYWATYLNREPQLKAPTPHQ
Chain of human Serotonin, 5-Hydroxytryptamine Receptor 3 (5HT3), HTR3A (gene 3359) (P46098 whole entry, looked up): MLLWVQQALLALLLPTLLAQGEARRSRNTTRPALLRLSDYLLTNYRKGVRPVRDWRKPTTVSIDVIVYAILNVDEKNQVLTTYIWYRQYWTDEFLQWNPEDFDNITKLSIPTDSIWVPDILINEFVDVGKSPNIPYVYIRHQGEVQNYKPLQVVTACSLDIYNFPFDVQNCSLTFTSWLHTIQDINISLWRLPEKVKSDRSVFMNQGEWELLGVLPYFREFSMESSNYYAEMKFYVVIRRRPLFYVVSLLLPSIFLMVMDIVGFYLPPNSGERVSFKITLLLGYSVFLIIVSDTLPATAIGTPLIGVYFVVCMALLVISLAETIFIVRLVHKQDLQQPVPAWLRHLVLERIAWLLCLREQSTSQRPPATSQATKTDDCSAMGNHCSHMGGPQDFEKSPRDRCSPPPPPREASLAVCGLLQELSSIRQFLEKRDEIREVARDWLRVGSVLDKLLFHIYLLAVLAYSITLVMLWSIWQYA

System in one assay: not listed separately
The experiment in a line: NVS_IC_rCaDHPRCh_L: NovaScreen (NVS) Ion Channel Assay for rat Calcium Channel, Type L, Dihydropyridine Site (CaDHPRCh_L) (AID 2283320). The essentials:
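Radioligand binding to dihydropyridine site on rat cortical membranes, filter-based scintillation counting, 1 h after dosing. Screened in duplicate at 25 uM; actives rerun in concentration-response up to 50 uM. Loss of signal versus DMSO baseline.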
With `CCCCOCN(C(=O)CCl)c1c(CC)cccc1CC`, the half-maximal activity concentration (AC50) was 9.86 µM (active).

On to `CO/N=C(/C1=NOCCO1)c1ccccc1Oc1ncnc(Oc2ccccc2Cl)c1F`, for which the result was inactive.

`COC(=O)c1c(C(F)F)nc(C(F)(F)F)c(C2=NCCS2)c1CC(C)C`: the result was inactive.

The target of another assay is bovine Gamma-Aminobutyric Acid Type A Receptor BDZ, alpha 1 site (GABARa1), GABRA1 (gene 780973) (UniProt P08219). The experiment in a line: NVS_LGIC_bGABARa1: NovaScreen (NVS) Ligand-Gated Ion Channel Assay for bovine Gamma-Aminobutyric Acid Type A Receptor BDZ, alpha 1 site (GABARa1) (AID 2283321). Summed up:
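Radioligand competition binding on bovine cortical membranes, 0.75 h, filter-based scintillation counting. Primary single concentration 25 uM in duplicate; actives rerun in concentration-response to 50 uM max. Loss of signal fitted versus DMSO.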
Take `CC1(C)C(C(=O)OC(C#N)c2cccc(Oc3ccccc3)c2)C1(C)C` (configuration not stated): the result was inactive.

In the case of `Nc1c(Cl)c(F)nc(OCC(=O)O)c1Cl`, the compound was called inactive.

`CS(=O)(=O)c1cc(C(F)(F)F)ccc1C(=O)c1cnoc1C1CC1`: the compound was called inactive.

With `COP(=S)(OC)SCn1nnc2ccccc2c1=O`, the AC50 is 10.1 µM (active).

A further assay deals with Sodium channel protein type 1 subunit alpha (Rattus norvegicus) (UniProt P04774). The assay is described as follows: NVS_IC_rNaCh_site2: NovaScreen (NVS) Ion Channel Assay for rat Sodium Channel, Site 2 (NaCh) (AID 2283322).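 Further: hit means loss of radioligand binding signal relative to DMSO so AC50 marks displacement.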 The essentials: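 Membranes: rat forebrain. Format: competitive radioligand displacement, filter separation, scintillation readout, 1 h exposure. Primary screen in duplicate at 25 uM; actives retested in concentration series.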
As for `N#Cc1c(Cl)cccc1Cl`, the AC50 was 38.2 µM (active).

Turning to `CC(C)(C)C(=O)C(Oc1ccc(Cl)cc1)n1cncn1` (configuration not stated), the outcome was inactive.

`CCNC(=O)NC(=O)C(C#N)=NOC`: the call was inactive.

For `CC(C)C1(C)N=C(c2ncccc2C(=O)O)NC1=O` (configuration not stated), the result was inactive.

A further assay addresses rat Glutamate, AMPA Site (AMPA), Gria1 (gene 50592) (UniProt P19490). The assay is described as follows: NVS_LGIC_rAMPA: NovaScreen (NVS) Ligand-Gated Ion Channel Assay for rat Glutamate, AMPA Site (AMPA) (AID 2283324). Summed up:
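Rat forebrain membranes; radioligand binding read 1 h after dosing by filtration and scintillation counting. Duplicate single-point screen at 25 uM, then concentration-response to 50 uM for threshold hits (e.g. 30% inhibition); loss of signal vs DMSO.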
For `CN=C=S`, the outcome was inactive.

As to `CCNC(=O)NC(=O)C(C#N)=NOC`, the outcome was inactive.

On to `C=C(C)CN(CC)c1c([N+](=O)[O-])cc(C(F)(F)F)cc1[N+](=O)[O-]`, for which the call was inactive.

A further assay addresses human Serotonin, 5-Hydroxytryptamine Receptor 3 (5HT3), HTR3A (gene 3359) (UniProt P46098). The assay is described as follows: NVS_LGIC_h5HT3: NovaScreen (NVS) Ligand-Gated Ion Channel Assay for human Serotonin, 5-Hydroxytryptamine Receptor 3 (5HT3) (AID 2283325). The essentials: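 Radioligand displacement binding to human 5-HT3 from HEK293 membranes, read by filter-based scintillation counting after 1 h. Screen at 25 uM in duplicate; chemicals passing threshold were retested in concentration-response up to 50 uM.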
Take `CC1(C)CCC(=Cc2ccc(Cl)cc2)C1(O)Cn1cncn1` (configuration not stated): the result was inactive.

With `CC1(C)C(C(=O)OC(C#N)c2cccc(Oc3ccccc3)c2)C1(C)C` (configuration not stated), the compound was classed as inactive.

Take `Cc1c(COC(=O)[C@@H]2[C@H](/C=C(\Cl)C(F)(F)F)C2(C)C)cccc1-c1ccccc1`: the outcome was inactive.

For the compound `CS(=O)(=O)c1cc(C(F)(F)F)ccc1C(=O)c1cnoc1C1CC1`, the compound was called inactive.

Another assay concerns the target rat Thyrotropin Releasing Hormone Receptor (TRH), Trhr (gene 25570) (UniProt Q01717). The experiment in a line: NVS_GPCR_rTRH: NovaScreen (NVS) G Protein-Coupled Receptor Assay for rat Thyrotropin Releasing Hormone Receptor (TRH) (AID 2283329).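 Further: hit means lower bound tracer signal versus DMSO baseline.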 Summed up:
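Rat forebrain membrane prep, radioligand displacement, filter scintillation readout at 4 h. Single conc 25 uM, duplicate; actives retested as concentration series. DMSO = negative control/baseline.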
Regarding `Cc1cnc(C2=NC(C)(C(C)C)C(=O)N2)c(C(=O)O)c1` (configuration not stated), the call was inactive.

As to `CCNC(=O)NC(=O)C(C#N)=NOC`, the call was inactive.

Consider `CCOP(=S)(OCC)Oc1nc(Cl)n(C(C)C)n1`, for which the compound was called inactive.

As to `CCOc1nc(F)cc2nc(S(=O)(=O)Nc3c(Cl)cccc3Cl)nn12`, the compound was called inactive.

With `CC(C)C1(C)N=C(c2ncccc2C(=O)O)NC1=O` (configuration not stated), the compound was classed as inactive.

On to `COC(=O)c1c(C(F)F)nc(C(F)(F)F)c(C2=NCCS2)c1CC(C)C`, for which the AC50 is 25 µM (active).

Regarding `CCCCC(O)(Cn1cncn1)c1ccc(Cl)cc1Cl` (configuration not stated), the outcome was inactive.

Take `Nc1cnn(-c2ccccc2)c(=O)c1Cl`: the result was inactive.

Consider `CC1(C)CON(Cc2ccccc2Cl)C1=O`, for which the result was inactive.

Source of the values: PubChem BioAssay (EPA / NIEHS).
